Source: PubChem BioAssay
An excerpt weighted towards active compounds, which were near 10% of everything screened.
BAZ2B block: blocks human BAZ2B. AID 504333. Q9UIF8. actives 4.4% (n = 360,000). Potency, µM (highest dose often 114 µM), without a hit: at the highest dose activity change, negative = inhibition, actives largely listed as inhibitors. AlphaScreen BAZ2B-H3K14Ac peptide displacement; note: potency is the fitted concentration of half-maximal effect; % is set by controls: 0 for no effect and ±100 for the full control effect; nearly all actives have a fitted effect of over 60% in size
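AlphaScreen displacement: compounds (up to 110uM) incubated 30 min at room temperature with a preformed 50 nM BAZ2B/50 nM biotinylated H3K14Ac peptide complex in PBS pH 7.4 with Tween-20. Donor and acceptor beads at 10 ug/mL final added, 20 min light-protected before reading.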
Six1-Eya2 blk: blocks human Six1 binding to Eya2. Q15475+O00167. AlphaScreen GST-Six1/His-Eya2 binding, biochemical; hits give low values. activity change, % (test concentration not listed). actives 0.56% (n = 360,000); in the data active = activity change below about -65%; inconclusive = mostly about -30% to -63%; note: % is set by controls: 0 for no effect and ±100 for the full control effect
Target sequence (O00167 whole entry, looked up): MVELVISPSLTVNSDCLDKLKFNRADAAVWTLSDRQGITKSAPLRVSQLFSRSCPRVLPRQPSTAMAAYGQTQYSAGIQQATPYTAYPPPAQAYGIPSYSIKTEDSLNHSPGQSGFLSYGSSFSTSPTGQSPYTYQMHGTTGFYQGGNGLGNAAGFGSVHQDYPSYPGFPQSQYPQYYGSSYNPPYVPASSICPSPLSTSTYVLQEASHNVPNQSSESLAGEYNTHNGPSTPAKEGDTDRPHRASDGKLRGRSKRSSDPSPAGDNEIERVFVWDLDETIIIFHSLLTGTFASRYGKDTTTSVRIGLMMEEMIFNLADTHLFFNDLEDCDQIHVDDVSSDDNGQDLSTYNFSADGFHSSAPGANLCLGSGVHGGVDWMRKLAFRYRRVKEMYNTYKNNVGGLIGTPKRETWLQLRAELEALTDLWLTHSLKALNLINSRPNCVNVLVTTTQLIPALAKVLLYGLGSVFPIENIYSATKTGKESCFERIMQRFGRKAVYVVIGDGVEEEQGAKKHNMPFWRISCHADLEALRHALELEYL
Target sequence (Q15475 whole entry, looked up): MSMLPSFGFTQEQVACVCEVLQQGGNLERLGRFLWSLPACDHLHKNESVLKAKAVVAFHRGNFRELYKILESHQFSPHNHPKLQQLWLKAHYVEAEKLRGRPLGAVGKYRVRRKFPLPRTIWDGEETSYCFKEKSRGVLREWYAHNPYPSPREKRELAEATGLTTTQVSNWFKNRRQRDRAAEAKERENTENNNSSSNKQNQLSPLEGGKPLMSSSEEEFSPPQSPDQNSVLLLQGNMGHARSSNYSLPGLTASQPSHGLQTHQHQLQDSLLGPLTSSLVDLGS
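GST-Six1 + His-Eya2 (5X stock: 250/500 nM); Tris pH 8.0, 300 mM NaCl, 0.05% BSA, 0.02% Tween 20; GSH donor/Ni acceptor beads; 1 h 37 °C dark; AlphaScreen readout.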
G9a inh: blocks human histone lysine methyltransferase G9a; G9a H3K9 monomethylation, AlphaScreen, 2 h; AID 504332; Q96KQ7; actives 8.8% (n = 350,000); Potency, µM (highest dose often 102 µM), for inactives: top-dose activity, negative = inhibition, usual class: inhibitors; note: potency is the fitted concentration of half-maximal effect; % is set by controls: 0 for no effect and ±100 for the full control effect; nearly all actives have a fitted effect of over 75% in size
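Step 1: enzyme (final 20 nM) with compound, 15 min RT. Step 2: substrate peptide 500 nM and SAM 20 uM, 2 h RT. Step 3: anti-H3K9me1 antibody and AlphaScreen beads, 10 min, then plate read.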
JMJD2A Tudor: JMJD2A Tudor domain (human) inhibition; O75164; Potency, µM (doses to about 114 µM), without a hit: top-dose activity change, negative = inhibition, most hits filed as inhibitors; AID 504339; AlphaScreen JMJD2A-Tudor / H3K4me3 peptide binding; actives 4.4% (n = 390,000); note: potency is the fitted concentration of half-maximal effect; % is set by controls: 0 for no effect and ±100 for the full control effect; nearly all actives have a fitted effect of over 50% in size
CtBP-E1A blk: inhibitors of CtBP/E1A interaction. activity change, % (no concentration beside the values). actives 0.49% (n = 340,000). AID 651724. AlphaScreen GST-E1A/His-CtBP binding, 1536-well; hits give low values; in the data active = activity change below about -65%; inconclusive = mostly about -30% to -63%; note: % is set by controls: 0 for no effect and ±100 for the full control effect
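Protein mix (5X: 125 nM each GST-E1A, His-CtBP) was incubated with pinned compound 2 h at 37 deg C in dark, in 50 mM Tris pH 8.0 buffer with 300 mM NaCl. Glutathione donor and nickel acceptor beads followed; AlphaScreen signal read after 1 h.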
HP1b chromo inh: HP1-beta chromodomain-methylated histone interaction inhibition. actives 0.56% (n = 390,000). Potency, µM (doses to about 114 µM), for the others: at the highest dose activity change, negative = inhibition, actives largely listed as inhibitors. AlphaScreen HP1-beta / biotin-H3K9me3 peptide binding. P83916; note: potency is the fitted concentration of half-maximal effect; nearly all actives have a fitted effect of over 70% in size
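AlphaScreen: HP1-beta (50 nM) preformed 30 min with biotin-H3(1-18)K9me3 peptide (50 nM) in PBS pH 7.4, 0.01% Tween-20. Compound added for 30 min at RT, then streptavidin donor/nickel chelate acceptor beads (10 ug/mL) for 30 min.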
The depositor's hits bear a star; ? = inconclusive; . = not tested or not shown; [ ] = another dose, or the depositor's remark. Unless noted, calls come from the whole dose curve; as a rule, active = well fitted inhibition curve with a large enough effect; inconclusive = small, poorly fitted or top-dose-only effect; inactive = no such curve, though single readings can be large or run the other way.

SMILES	BAZ2B block	Six1-Eya2 blk	G9a inh	JMJD2A Tudor	CtBP-E1A blk	HP1b chromo inh
Cc1cc(C)n(-c2nnc(C)n2/N=C/c2ccccc2O)n1	-4%	17	-33%[12.7 µM]	7.9µM*	-4	4%
CCCCCCCCCCCCC/C=C/[C@@H](O)[C@H](CO)NC(C)=O	.	.	25%[59 µM]	.	.	.
COC(=O)CSc1ccc(S(=O)(=O)N2CCC(C)CC2)cc1[N+](=O)[O-]	-18%	-7	-10%	-11%	7	15%
CCN1CCN(C(=S)c2ccc(SC)cc2)CC1	3%	-16	40µM*	-17%	0	?
Cc1ccc(NCCN(C)C)c2c(=O)c3cc(O)ccc3sc12	.	?	.	40µM*	-68*	?
CC(C)(C)OC(=O)Cc1nnc(-c2nc3ccccc3[nH]2)o1	.	.	.	-14%	.	.
CC(C)(C)OC(=O)[C@H]1[C@H](c2ccc([N+](=O)[O-])cc2)C2(C(=O)c3ccccc3C2=O)C2c3ccccc3C=NN21 (stereo partly drawn)	40µM*	-23	14µM*	?	-9	-32%
Cc1cccc(NC(=O)c2oc3ccc(S(=O)(=O)N4CCCCC4)cc3c2C)c1C	3%	.	?	-17%	.	4%
CN(C)CCN(Cc1ccco1)C(=O)c1oc2ccccc2c1NC(=O)c1cccc(F)c1	5%[57.1 µM]	.	-40%[59 µM]	?	.	20%
CC(C)N(Cc1cn[nH]c1-c1ccc(-c2ccccc2)cc1)Cc1nccn1C	56µM*	-15	?	56µM*	-18	?
CN(C)c1ccc2c(=O)cc[nH]c2c1	.	-5	.	.	-2	.
COc1cc(/C=C2\C(=O)NN(c3ccc(C)cc3)C2=O)cc([N+](=O)[O-])c1O	40µM*	3	14µM*	?	-19	?
CCN(CC)C(=O)Cn1c(=O)n(CCC(=O)Nc2ccc(F)cc2)c(=O)c2sccc21	3%	-1	-9%	?	3	23%
Cc1ccccc1C(=O)N1CCC(C(=O)Nc2ccccc2N2CCCC2)CC1	1%	-9	50µM*	-28%	-13	-4%
Cc1ccc(NC(=O)C(c2ccccc2)N2Cc3ccccc3C2=O)cc1Cl (stereo not drawn)	-28%	.	5%[59 µM]	-24%	.	7%
COCCCNC(=O)CN(c1ccc(F)cc1)S(=O)(=O)c1ccc2c(c1)OCCO2	8%	13	26%	-8%	3	10%
Cc1cc(-n2c(C)cc(C(=O)CSc3nncn3C(C)C)c2C)no1	-32%	0	56µM*	-26%	1	14%
CN1CCN(CC#CC(C)(O)C2CC3C=CC2C3)CC1 (stereo not drawn)	?	2	22µM*	50µM*	1	22%
O=C(CSc1nc2sc3c(c2c(=O)n1-c1ccccc1)CCCC3)N/N=C/c1ccc(C(=O)O)cc1	-31%[57.1 µM]	16	-11%	79µM*	27	79µM*
Cc1ccc(S(=O)(=O)N2CCC[C@H]2C(=O)NC2=NCCS2)cc1	.	0	.	?	1	24%
CC(C)c1cccc(C(C)C)c1NC(=O)CNCC(O)c1ccccc1 (stereo not drawn)	50µM*	8	10%	56µM*	33	-32%
CCOc1ccc2nc(SCC3CC3(Cl)Cl)[nH]c2c1 (stereo not drawn)	-19%	1	45µM*	3%	4	31%
C=CC[C@@H](Cc1ccc(F)cc1)C(=O)OC[C@@H]1CCCN1C(=O)[C@@H](CC=C)CC(=O)NCCO	.	3	.	-25%	3	30%
COc1cccc(C2=NOC(C(=O)N3CCc4ccccc4C3)C2)c1 (stereo not drawn)	11%	3	7.9µM*	-12%	2	36%
O=C(c1ccco1)c1coc2c1cc(O)c1ccccc12	-21%	-1	40µM*	?	-2	-2%
SMILES	BAZ2B block	Six1-Eya2 blk	G9a inh	JMJD2A Tudor	CtBP-E1A blk	HP1b chromo inh
O=C(NCc1ccc(F)cc1)C1CC(=O)N(Cc2ccco2)C1 (stereo not drawn)	-15%	-2	2%[12.7 µM]	-4%	4	55%
CCn1c(COc2ccc(=O)n(-c3ccccc3)n2)n[nH]c1=S	-2%	6	25µM*	20µM*	-13	40%
CC1(C#CC[N+]2(C)CCCCC2)CCC2C(O1)c1ccccc1OC2(C)C (stereo not drawn)	56µM*	-1	3.2µM*	-26%	.	?
COc1ccc(-c2cc3nc(C)c(CCC(=O)N4CCN(c5ccc(F)cc5)CC4)c(C)n3n2)c(OC)c1	-16%	.	?	-27%	.	28%
CN(C)c1cccc(C(=O)NNC(=S)NC2CC3CCC2C3)c1 (stereo not drawn)	-26%	7	50µM*	?	-1	?
Cc1cc(NC(=O)COC(=O)C2CC2)ccc1Br	6%	7	30%[12.7 µM]	-15%	-7	13%
S=C(c1ccc(-c2cc(Cl)ccc2Cl)o1)N1CCOCC1	35µM*	?	8.9µM*	?	?	18µM*
Cc1ccc(C)c(N2CCN(C(=O)c3cc(S(=O)(=O)N4CCCC4)c[nH]3)CC2)c1	?	.	-9%[59 µM]	-28%	.	0%
Nc1sc2c(c1C(=O)NCCc1ccccc1)CCCC2	.	-4	.	.	-8	.
Cc1ccccc1Nc1nc(-c2sc(NC(=O)c3ccc([N+](=O)[O-])cc3)nc2C)cs1	45µM*	.	25µM*	.	.	.
Cc1ccc2c(c1)=C(c1sc(N(C)c3ccc(O)cc3)nc1O)C(=O)N=2	-19%	4	45µM*	-3%	.	9%
COCCNC(=O)/C(C#N)=C/c1ccccc1Br	-13%	10	4%	18µM*	-7	-3%
COc1ccc(C)cc1NC(=O)C(OC(=O)CNC(=O)c1ccccc1)c1ccccc1 (stereo not drawn)	.	.	.	-14%	.	.
Cc1cccc(N2CCN(C(=O)c3cn(CC(C)C)c(=O)c4c3c3ccccc3n4C)CC2)c1C	3%	.	7%[59 µM]	-10%	.	11%
COc1ccc(/C=N/NC(=O)c2[nH]c3ccc(Br)cc3c2-c2ccccc2)cc1	8%	-2	17%[59 µM]	-8%	-4	14%
COc1ccc(CCNC(=O)Nc2ccccc2[N+](=O)[O-])cc1	-15%	-1	50µM*	-32%	-1	-16%
COc1ccc(C2c3[nH]c4ccccc4c3CCN2CCCn2cccn2)c(C)c1C (stereo not drawn)	?	-22	40µM*	?	-10	-17%
